Of roughly 8,800 targets only a part is listed; those with a hit were picked by preference. About 0.5% of all pairs of compound and target were hits.
compound: CN1CCN(c2nc(C3=C(c4c[nH]c5ccccc45)C(=O)NC3=O)c3ccccc3n2)CC1 [sotrastaurin]; experiment: log2 fold change, soluble protein after heating vs DMSO (PISA); higher = thermal stabilisation; K562 lysate, 10 uM; active = over 0.2 and 3.5 SD of the protein, either way, in both replicates (recomputed)
Procedure, shortened: (§1)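 Soluble protein was defined as the supernatant remaining after 21,000xg for 90 min, following pooling of heated aliquots and adjustment to 0.5% NP-40 at 4°C. Before that, crude K562 extract at 1 mg/mL protein in PBS pH 7.4 with 1 mM MgCl2 was treated with 10 μM compound for 30 min and heated for 3 min across 48°C-58°C. Quantification used TMTpro 16plex LC-MS/MS with channel sums equalised, and values are log-two fold changes in thermal stability relative to solvent controls from duplicates.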

Sequence of UniProt P00156 (P00156 whole entry, looked up): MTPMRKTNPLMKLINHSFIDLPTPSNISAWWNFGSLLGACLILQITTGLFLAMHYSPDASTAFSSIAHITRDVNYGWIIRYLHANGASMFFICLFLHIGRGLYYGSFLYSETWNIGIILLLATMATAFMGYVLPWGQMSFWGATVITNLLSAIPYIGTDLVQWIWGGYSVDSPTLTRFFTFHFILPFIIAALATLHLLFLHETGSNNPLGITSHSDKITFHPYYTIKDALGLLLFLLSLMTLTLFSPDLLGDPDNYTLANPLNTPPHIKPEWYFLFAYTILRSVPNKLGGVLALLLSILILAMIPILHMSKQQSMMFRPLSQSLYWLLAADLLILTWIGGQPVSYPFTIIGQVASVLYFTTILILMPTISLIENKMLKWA
Sequence of UniProt Q9Y639 (Q9Y639 whole entry, looked up): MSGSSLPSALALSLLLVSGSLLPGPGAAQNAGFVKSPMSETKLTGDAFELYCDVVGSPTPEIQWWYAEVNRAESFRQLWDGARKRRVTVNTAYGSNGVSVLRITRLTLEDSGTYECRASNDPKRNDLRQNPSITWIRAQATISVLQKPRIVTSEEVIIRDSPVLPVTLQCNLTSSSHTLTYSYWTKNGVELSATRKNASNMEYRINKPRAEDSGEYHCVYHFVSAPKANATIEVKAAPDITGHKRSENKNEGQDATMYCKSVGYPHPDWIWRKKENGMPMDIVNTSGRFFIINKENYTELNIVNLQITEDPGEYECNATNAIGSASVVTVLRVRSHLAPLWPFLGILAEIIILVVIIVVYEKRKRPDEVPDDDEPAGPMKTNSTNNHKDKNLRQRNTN
Sequence of UniProt Q9BRA0 (Q9BRA0 whole entry, looked up): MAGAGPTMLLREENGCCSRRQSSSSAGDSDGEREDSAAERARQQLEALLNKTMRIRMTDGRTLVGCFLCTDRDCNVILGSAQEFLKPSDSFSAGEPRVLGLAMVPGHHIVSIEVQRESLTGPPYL
Sequence of UniProt Q9UBD5 (Q9UBD5 whole entry, looked up): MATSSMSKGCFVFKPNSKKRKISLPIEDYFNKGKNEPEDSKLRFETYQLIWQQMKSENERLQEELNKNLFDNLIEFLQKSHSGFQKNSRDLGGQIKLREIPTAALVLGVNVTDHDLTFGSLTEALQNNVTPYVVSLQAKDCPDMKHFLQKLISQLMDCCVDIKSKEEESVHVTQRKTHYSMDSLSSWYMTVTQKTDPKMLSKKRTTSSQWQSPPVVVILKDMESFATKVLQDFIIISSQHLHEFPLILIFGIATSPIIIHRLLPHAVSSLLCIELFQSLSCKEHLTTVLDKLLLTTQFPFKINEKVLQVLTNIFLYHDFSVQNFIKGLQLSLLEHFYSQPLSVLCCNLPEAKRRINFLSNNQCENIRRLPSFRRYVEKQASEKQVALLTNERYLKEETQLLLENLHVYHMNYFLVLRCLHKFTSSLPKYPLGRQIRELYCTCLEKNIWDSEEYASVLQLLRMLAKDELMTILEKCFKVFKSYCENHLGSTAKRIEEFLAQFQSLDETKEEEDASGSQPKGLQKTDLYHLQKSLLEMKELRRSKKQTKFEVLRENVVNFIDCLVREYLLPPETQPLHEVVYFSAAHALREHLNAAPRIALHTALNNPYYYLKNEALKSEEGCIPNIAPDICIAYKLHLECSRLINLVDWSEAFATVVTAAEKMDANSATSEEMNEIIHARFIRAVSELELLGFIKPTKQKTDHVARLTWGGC
Sequence of UniProt Q96DH6 (Q96DH6 whole entry, looked up): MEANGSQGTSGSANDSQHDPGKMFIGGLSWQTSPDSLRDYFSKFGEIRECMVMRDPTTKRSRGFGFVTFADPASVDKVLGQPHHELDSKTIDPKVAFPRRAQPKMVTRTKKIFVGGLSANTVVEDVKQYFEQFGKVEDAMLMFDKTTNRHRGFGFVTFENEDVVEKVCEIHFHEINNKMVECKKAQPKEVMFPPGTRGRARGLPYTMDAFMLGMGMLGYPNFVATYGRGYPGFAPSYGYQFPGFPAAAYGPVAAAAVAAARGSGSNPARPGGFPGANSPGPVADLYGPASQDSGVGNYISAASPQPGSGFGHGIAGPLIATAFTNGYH
Sequence of UniProt Q12769 (Q12769 whole entry, looked up): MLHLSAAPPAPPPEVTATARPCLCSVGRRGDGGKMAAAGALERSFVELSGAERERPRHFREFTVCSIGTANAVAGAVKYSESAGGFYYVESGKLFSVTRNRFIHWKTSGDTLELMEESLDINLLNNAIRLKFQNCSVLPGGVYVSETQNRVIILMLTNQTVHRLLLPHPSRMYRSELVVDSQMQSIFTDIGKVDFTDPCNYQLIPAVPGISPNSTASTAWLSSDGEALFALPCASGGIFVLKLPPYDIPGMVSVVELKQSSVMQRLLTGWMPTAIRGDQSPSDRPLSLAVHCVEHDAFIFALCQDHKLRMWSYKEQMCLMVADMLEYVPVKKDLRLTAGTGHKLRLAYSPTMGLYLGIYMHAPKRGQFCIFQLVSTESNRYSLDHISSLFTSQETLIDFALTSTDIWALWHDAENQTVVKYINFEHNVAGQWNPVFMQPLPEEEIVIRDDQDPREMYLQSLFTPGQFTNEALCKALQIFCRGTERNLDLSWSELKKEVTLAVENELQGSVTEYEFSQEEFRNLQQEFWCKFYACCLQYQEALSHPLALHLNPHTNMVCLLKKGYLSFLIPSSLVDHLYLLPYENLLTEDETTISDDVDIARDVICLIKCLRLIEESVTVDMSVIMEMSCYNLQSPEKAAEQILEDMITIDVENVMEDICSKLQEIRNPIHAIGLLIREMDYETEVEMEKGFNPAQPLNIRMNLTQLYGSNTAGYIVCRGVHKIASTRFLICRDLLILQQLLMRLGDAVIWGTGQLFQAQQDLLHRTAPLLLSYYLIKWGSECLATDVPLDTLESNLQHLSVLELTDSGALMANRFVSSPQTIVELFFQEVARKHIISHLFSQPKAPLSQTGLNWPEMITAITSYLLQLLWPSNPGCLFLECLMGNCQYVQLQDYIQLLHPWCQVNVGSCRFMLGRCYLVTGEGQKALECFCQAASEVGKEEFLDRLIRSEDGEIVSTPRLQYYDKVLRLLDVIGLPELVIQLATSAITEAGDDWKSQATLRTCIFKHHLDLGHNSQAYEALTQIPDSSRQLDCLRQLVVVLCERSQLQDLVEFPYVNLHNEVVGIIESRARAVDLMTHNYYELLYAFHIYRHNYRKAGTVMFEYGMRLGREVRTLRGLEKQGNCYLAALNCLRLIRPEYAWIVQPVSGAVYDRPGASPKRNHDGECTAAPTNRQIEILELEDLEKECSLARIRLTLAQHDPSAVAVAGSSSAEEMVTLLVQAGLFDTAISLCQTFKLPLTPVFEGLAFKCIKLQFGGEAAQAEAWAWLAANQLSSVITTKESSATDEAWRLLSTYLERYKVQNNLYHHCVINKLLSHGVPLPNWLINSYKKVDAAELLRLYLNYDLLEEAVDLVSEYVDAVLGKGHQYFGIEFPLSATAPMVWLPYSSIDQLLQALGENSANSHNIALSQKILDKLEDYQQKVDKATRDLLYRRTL
Sequence of UniProt O75607 (O75607 whole entry, looked up): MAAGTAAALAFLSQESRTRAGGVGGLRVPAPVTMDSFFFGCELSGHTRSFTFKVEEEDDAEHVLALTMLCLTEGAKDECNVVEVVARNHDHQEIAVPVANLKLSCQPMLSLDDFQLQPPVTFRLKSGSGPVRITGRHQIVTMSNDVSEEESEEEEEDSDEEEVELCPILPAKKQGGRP
Sequence of UniProt Q504Q3 (Q504Q3 whole entry, looked up): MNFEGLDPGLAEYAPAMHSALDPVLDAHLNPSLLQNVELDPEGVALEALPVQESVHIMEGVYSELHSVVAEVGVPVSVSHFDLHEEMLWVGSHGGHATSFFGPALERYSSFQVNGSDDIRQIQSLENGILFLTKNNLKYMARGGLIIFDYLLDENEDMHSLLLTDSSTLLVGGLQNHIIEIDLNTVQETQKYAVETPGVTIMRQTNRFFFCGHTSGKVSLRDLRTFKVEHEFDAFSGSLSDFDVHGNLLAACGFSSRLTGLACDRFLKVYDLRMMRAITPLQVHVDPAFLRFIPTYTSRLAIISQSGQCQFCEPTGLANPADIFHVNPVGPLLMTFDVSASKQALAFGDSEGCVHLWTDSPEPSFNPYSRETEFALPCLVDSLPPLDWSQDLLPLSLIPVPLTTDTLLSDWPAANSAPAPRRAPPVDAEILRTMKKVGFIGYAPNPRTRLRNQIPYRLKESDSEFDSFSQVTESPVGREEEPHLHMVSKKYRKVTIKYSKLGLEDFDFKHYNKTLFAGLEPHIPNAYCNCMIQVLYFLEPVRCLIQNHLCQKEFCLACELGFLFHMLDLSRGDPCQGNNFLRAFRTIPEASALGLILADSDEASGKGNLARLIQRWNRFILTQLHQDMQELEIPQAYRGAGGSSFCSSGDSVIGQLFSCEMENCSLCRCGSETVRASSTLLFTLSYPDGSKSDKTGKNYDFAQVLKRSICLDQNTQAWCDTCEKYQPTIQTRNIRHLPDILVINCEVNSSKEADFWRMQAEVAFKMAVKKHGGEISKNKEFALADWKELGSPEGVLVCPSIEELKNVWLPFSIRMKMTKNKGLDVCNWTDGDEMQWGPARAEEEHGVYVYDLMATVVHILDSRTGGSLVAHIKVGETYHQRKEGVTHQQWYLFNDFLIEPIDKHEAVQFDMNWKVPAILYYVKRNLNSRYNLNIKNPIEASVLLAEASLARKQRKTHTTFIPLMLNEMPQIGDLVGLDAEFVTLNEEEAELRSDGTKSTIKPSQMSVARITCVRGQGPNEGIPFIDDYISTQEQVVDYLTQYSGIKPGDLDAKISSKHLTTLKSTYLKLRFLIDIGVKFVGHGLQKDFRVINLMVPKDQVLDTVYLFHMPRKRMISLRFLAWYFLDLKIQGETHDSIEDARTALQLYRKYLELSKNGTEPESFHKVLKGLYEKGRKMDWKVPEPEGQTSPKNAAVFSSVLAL
Sequence of UniProt Q9NZJ9 (Q9NZJ9 whole entry, looked up): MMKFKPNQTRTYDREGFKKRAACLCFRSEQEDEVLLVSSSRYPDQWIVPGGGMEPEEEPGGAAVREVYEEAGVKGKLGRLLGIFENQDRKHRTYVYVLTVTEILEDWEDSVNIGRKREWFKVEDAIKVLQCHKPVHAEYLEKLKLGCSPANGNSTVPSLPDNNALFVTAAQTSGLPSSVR

Target | log2 fold change
NOSTRIN (UniProt Q8IVI9) | -0.054 (inactive)
NUP160 (UniProt Q12769) | -0.01 (inactive)
MT-CYB (UniProt P00156) | 0.027 (inactive)
PARG (UniProt Q86W56) | 0.02 (inactive)
OSGEP (UniProt Q9NPF4) | -0.008 (inactive)
ORC3 isoform 2 (UniProt Q9UBD5) | 0.027 (inactive)
MTHFD1, A0A384N5Y3 | 0.039 (inactive)
NAA38 isoform 2 (UniProt Q9BRA0) | -0.079 (inactive)
NPTN (UniProt Q9Y639) | -0.016 (inactive)
NUP133 (UniProt Q8WUM0) | 0.038 (inactive)
MSI2 (UniProt Q96DH6) | -0.002 (inactive)
PAN2 isoform 2 (UniProt Q504Q3) | 0.018 (inactive)
NPM3 (UniProt O75607) | 0.025 (inactive)

compound: CN1CC[C@H](c2c(O)cc(O)c3c(=O)cc(-c4ccccc4Cl)oc23)[C@H](O)C1 [alvocidib]; experiment: as above
Procedure, shortened: as §1

Target | log2 fold change
NUMBL (UniProt Q9Y6R0) | -0.032 (inactive)
OPA1 isoform 2 (UniProt O60313) | 0.012 (inactive)
MTHFD1L (UniProt B7ZM99) | 0.029 (inactive)
PARD3 (UniProt Q8TEW0) | -0.035 (inactive)
NACC1 (UniProt Q96RE7) | -0.02 (inactive)
NEDD8 (UniProt Q15843) | 0.169 (inactive)
PANK4 (UniProt Q9NVE7) | -0.009 (inactive)
NAA35 (UniProt Q5VZE5) | 0.018 (inactive)
OGFR (UniProt Q9NZT2) | 0.022 (inactive)
MTMR6 (UniProt Q9Y217) | -0.034 (inactive)
OTC (UniProt P00480) | -1.18 (active)
NELFCD (UniProt Q8IXH7) | 0.015 (inactive)
NFATC2IP (UniProt Q8NCF5) | -0.015 (inactive)
NUDT4 isoform 2 (UniProt Q9NZJ9) | -0.001 (inactive)
NADK2 (UniProt Q4G0N4) | -0.025 (inactive)
NUP98 (UniProt P52948) | -0.019 (inactive)
NR3C1 isoform 3 (UniProt P04150) | -0.004 (inactive)
PAXBP1 (UniProt Q9Y5B6) | -0.043 (inactive)

Target | log2 fold change
NCAPD3 (UniProt P42695) | -0.006 (inactive)
NPLOC4 isoform 2 (UniProt Q8TAT6) | -0.06 (inactive)
N4BP2 (UniProt Q86UW6) | 0.063 (inactive)
NCAPD2 (UniProt Q15021) | 0.007 (inactive)
NCAPG (UniProt Q9BPX3) | 0.003 (inactive)
NOSTRIN (UniProt Q8IVI9) | -0.009 (inactive)
NUP160 (UniProt Q12769) | 0.029 (inactive)
MT-CYB (UniProt P00156) | -0.326 (inactive)
PARG (UniProt Q86W56) | 0.03 (inactive)
OSGEP (UniProt Q9NPF4) | -0.062 (inactive)
ORC3 isoform 2 (UniProt Q9UBD5) | 0.006 (inactive)
MTHFD1, A0A384N5Y3 | 0.036 (inactive)
NAA38 isoform 2 (UniProt Q9BRA0) | -0.143 (inactive)
NPTN (UniProt Q9Y639) | -0.023 (inactive)
NUP133 (UniProt Q8WUM0) | -0.08 (inactive)
MSI2 (UniProt Q96DH6) | 0.035 (inactive)
PAN2 isoform 2 (UniProt Q504Q3) | -0.023 (inactive)
NPM3 (UniProt O75607) | -0.04 (inactive)

compound: CN1CCc2c(c3ccccc3n2Cc2ccc(C(=O)NO)cc2)C1 [Tubastatin A]; experiment: as above
Procedure, shortened: as §1

Target | log2 fold change
NUMBL (UniProt Q9Y6R0) | -0.103 (inactive)
OPA1 isoform 2 (UniProt O60313) | 0.038 (inactive)
MTHFD1L (UniProt B7ZM99) | -0.084 (inactive)
PARD3 (UniProt Q8TEW0) | -0.087 (inactive)
NACC1 (UniProt Q96RE7) | -0.086 (inactive)
NEDD8 (UniProt Q15843) | 0.132 (inactive)
PANK4 (UniProt Q9NVE7) | -0.117 (inactive)
NAA35 (UniProt Q5VZE5) | -0.056 (inactive)
OGFR (UniProt Q9NZT2) | -0.089 (inactive)
MTMR6 (UniProt Q9Y217) | -0.019 (inactive)
OTC (UniProt P00480) | 0.148 (inactive)
NELFCD (UniProt Q8IXH7) | -0.148 (inactive)
NFATC2IP (UniProt Q8NCF5) | 0.002 (inactive)
NUDT4 isoform 2 (UniProt Q9NZJ9) | -0.101 (inactive)
NADK2 (UniProt Q4G0N4) | 0.106 (inactive)
NUP98 (UniProt P52948) | -0.117 (inactive)
NR3C1 isoform 3 (UniProt P04150) | -0.088 (inactive)
PAXBP1 (UniProt Q9Y5B6) | -0.069 (inactive)

Target | log2 fold change
NCAPD3 (UniProt P42695) | -0.224 (inactive)
NPLOC4 isoform 2 (UniProt Q8TAT6) | 0.013 (inactive)
N4BP2 (UniProt Q86UW6) | -0.17 (inactive)
NCAPD2 (UniProt Q15021) | -0.119 (inactive)
NCAPG (UniProt Q9BPX3) | -0.113 (inactive)
NOSTRIN (UniProt Q8IVI9) | -0.35 (active)
NUP160 (UniProt Q12769) | -0.143 (inactive)
MT-CYB (UniProt P00156) | 0.078 (inactive)
PARG (UniProt Q86W56) | -0.055 (inactive)
OSGEP (UniProt Q9NPF4) | 0 (inactive)
ORC3 isoform 2 (UniProt Q9UBD5) | -0.155 (inactive)
MTHFD1, A0A384N5Y3 | -0.076 (inactive)
NAA38 isoform 2 (UniProt Q9BRA0) | -0.005 (inactive)
NPTN (UniProt Q9Y639) | -0.01 (inactive)
NUP133 (UniProt Q8WUM0) | -0.111 (inactive)
MSI2 (UniProt Q96DH6) | -0.082 (inactive)
PAN2 isoform 2 (UniProt Q504Q3) | -0.025 (inactive)
NPM3 (UniProt O75607) | 0.015 (inactive)
